Results reported in PubChem BioAssay (Tox21).
Values joined by “and” are separate entries in the source; they are usually repeats but may differ in a detail not shown here. Equal entries are not always repeated. Records with an inconclusive call do not appear. Active and inactive are the calls of the source. Unless noted, the call rests on the fitted dose curve; in most records, active means well fitted curve in the direction sought with a large enough effect in the repeat runs; inconclusive means weak or mixed curves; inactive means no such curve, though single readings can be large; an effect the other way counts as inactive or inconclusive.

Key:
[1] = qHTS assay to identify small molecule antagonists of the glucocorticoid receptor (GR) signaling pathway - cell viability counter screen (AID 720693); further: nearly all actives have a fitted effect of over 55% in size
[2] = qHTS assay for identifying genotoxic compounds that show differential cytotoxicity against isogenic chicken DT40 cell lines with known DNA damage response pathways - Rev3 mutant cell line (AID 743014); further: nearly all actives have a fitted effect of over 55% in size; further: potency means the concentration at half of the fitted maximal effect
[3] = qHTS assay for identifying genotoxic compounds that show differential cytotoxicity against isogenic chicken DT40 cell lines with known DNA damage response pathways - Rad54/Ku70 mutant cell line (AID 743015); further: nearly all actives have a fitted effect of over 60% in size; further: potency means the concentration at half of the fitted maximal effect
[4] = qHTS assay to identify small molecule antagonists of the androgen receptor (AR) signaling pathway - cell viability counter screen (AID 743033; further: nearly all actives have a fitted effect of over 45% in size; further: potency means the concentration at half of the fitted maximal effect)
[5] = qHTS assay to identify small molecule antagonists of the androgen receptor (AR) signaling pathway using the MDA cell line - cell viability counter screen (AID 743041; further: nearly all actives have a fitted effect of over 45% in size)
Procedure, shortened: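 qHTS viability read-out; MDA-kb2 AR-luc; R1881-stimulated; 16 h exposure at 37C, 0% CO2; CellTiter-Fluor, 30 min; fluorescence intensity.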

[6] = qHTS assay for identifying genotoxic compounds that show differential cytotoxicity against isogenic chicken DT40 cell lines with known DNA damage response pathways - wild type cell line (AID 743012); further: nearly all actives have a fitted effect of over 60% in size; further: potency means the concentration at half of the fitted maximal effect
Procedure, shortened: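 CellTiter-Glo luminescence readout of viability in wild type DT40 cells after 40 h compound exposure at 37 C/5% CO2; 300 cells/well; reagent incubated 30 min at room temperature before reading.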

[7] = biological target: Androgen receptor (Homo sapiens) (UniProt P10275); assay: qHTS assay to identify small molecule antagonists of the androgen receptor (AR) signaling pathway (AID 743035; active means well fitted inhibition curve with a large enough effect in the signal ratio in the repeat runs, not every such curve was filed as active; the % refers to the signal ratio; further: potency means the concentration at half of the fitted maximal effect)
Procedure, shortened: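 AR-bla HEK293 reporter cells; 4 h settle at 37C/5% CO2; compound + R1881 agonist, 16 h at 37C; LiveBLAzer B/G FRET substrate 2 h RT; fluorescence intensity read. qHTS format.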

[8] = biological target: Androgen receptor (Homo sapiens) (UniProt P10275); assay: qHTS assay to identify small molecule agonists of the androgen receptor (AR) signaling pathway (AID 743036; active means well fitted activation curve with a large enough effect in the signal ratio in the repeat runs, with a control signal flat, not every such curve was filed as active; the % refers to the signal ratio)
Procedure, shortened: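 Screening used 2,000 AR-bla HEK293 cells per well, treated 16 h at 37C with test compounds in DMSO alongside positive and DMSO-only controls; beta-lactamase activity was then read by LiveBLAzer B/G FRET fluorescence after 2 h at room temperature.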

[9] = biological target: Androgen receptor (Homo sapiens) (UniProt P10275); assay: qHTS assay to identify small molecule antagonists of the androgen receptor (AR) signaling pathway using the MDA cell line (AID 743042; further: nearly all actives have a fitted effect of over 55% in size; further: potency means the concentration at half of the fitted maximal effect)
Procedure, shortened: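 MDA-kb2 cells (human breast carcinoma, stably carrying an MMTV-luciferase reporter responsive to AR and GR) were plated at 3,000 cells/well and preincubated 5 hr at 37C, then given compound plus R1881 agonist for 16 h. ONE-Glo luminescence was read.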

[10] = biological target: Androgen receptor (Homo sapiens) (UniProt P10275); assay: qHTS assay to identify small molecule agonists of the androgen receptor (AR) signaling pathway using the MDA cell line (AID 743040; further: nearly all actives have a fitted effect of over 20% in size)
Procedure, shortened: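 Agonist activity is measured as luciferase luminescence in human MDA-kb2 cells whose MMTV reporter responds to both AR and GR. Compounds in DMSO incubate 16 h at 37C, 0% CO2, and ONE-Glo is read after 30 min.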

Measured: Potency

Chain of Androgen receptor (Homo sapiens) (P10275 whole entry, looked up): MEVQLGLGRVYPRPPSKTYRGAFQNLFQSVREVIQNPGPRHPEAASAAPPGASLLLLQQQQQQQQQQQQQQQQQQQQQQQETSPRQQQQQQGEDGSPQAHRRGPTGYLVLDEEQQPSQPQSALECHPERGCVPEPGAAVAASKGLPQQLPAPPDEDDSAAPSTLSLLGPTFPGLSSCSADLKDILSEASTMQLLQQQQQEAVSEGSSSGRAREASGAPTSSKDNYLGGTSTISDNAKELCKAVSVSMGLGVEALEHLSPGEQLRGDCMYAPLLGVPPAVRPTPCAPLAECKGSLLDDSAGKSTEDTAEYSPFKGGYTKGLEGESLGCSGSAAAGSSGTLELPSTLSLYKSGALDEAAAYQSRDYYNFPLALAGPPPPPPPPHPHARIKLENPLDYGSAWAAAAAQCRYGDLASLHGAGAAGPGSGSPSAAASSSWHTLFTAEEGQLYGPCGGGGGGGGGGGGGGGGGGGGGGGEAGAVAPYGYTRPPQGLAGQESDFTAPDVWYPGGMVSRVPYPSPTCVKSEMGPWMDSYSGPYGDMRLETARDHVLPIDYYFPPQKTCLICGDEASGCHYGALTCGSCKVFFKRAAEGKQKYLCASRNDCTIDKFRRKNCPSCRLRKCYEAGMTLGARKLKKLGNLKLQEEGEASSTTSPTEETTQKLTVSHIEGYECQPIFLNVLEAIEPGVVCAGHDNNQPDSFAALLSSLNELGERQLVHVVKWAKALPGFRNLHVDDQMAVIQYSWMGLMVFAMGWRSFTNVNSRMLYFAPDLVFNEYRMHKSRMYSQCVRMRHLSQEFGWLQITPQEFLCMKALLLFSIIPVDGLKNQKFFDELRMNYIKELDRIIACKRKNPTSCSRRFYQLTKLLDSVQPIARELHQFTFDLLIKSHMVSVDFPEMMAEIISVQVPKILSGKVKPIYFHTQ

CC/C=C\C/C=C\C/C=C\C/C=C\C/C=C\CCCC(=O)O
inactive: [1] | [2] | [3] | [4] | [5]

CN1C(=O)C[C@@H](C(=O)N[C@@H](Cc2cnc[nH]2)C(=O)N2CCC[C@H]2C(N)=O)NC1=O
inactive: [1] | [6] | [3] | [5]

CCOC(=O)Cc1ccc(-c2ccccc2)cc1
inactive: [1] | [2] | [3] | [4] | [5]

NCCCC(=O)O
inactive: [1] | [6] | [3] | [4] | [5]

CCC(O)c1ccccc1 (stereo not drawn)
inactive: [1] | [2] | [3] | [5]

COC1[C@@H](O[C@@H]2O[C@H](C)[C@@H](O[C@H]3C[C@@](C)(O)[C@H](OC(=O)CC(C)C)[C@H](C)O3)[C@H](N(C)C)[C@H]2O)[C@@H](CC=O)C[C@@H](C)[C@@H](O)/C=C/C=C/C[C@@H](C)OC(=O)C[C@H]1OC(C)=O (stereo partly drawn)
inactive: [1] | [2] | [3] | [5]

O=C1CCC(c2ccccc2)(C2CCN(Cc3ccccc3)CC2)C(=O)N1 (stereo not drawn)
inactive: [1] | [2] | [4] | [5]

CCSCC
inactive: [1] | [6] | [3] | [5]

C[Se]CC[C@H](N)C(=O)O
inactive: [1] | [6] | [3] | [5]

OCCCNc1ccccc1
inactive: [1] | [3] | [4] | [5]

CC(C)=CCC/C(C)=C/CC/C(C)=C/CC/C(C)=C/CC1=C(C)C(=O)c2ccccc2C1=O
active: [6] 29.8 µM and 10.6 µM
inactive: [1] | [4] | [5]

CCN(CC)C(=O)[C@]1(c2ccccc2)C[C@@H]1CN
inactive: [1] | [6] | [3] | [5]

CC[C@H]1OC(=O)C[C@@H](O)[C@H](C)[C@@H](O[C@@H]2O[C@H](C)[C@@H](O)[C@H](N(C)C)[C@H]2O)[C@@H](CCN2C[C@H](C)C[C@H](C)C2)C[C@@H](C)C(=O)/C=C/C(C)=C/[C@@H]1CO[C@@H]1O[C@H](C)[C@@H](O)[C@@H](OC)[C@H]1OC
inactive: [1] | [6] | [7] | [8] | [5] | [9]

CC[C@H]1OC(=O)C[C@@H](O)[C@H](C)[C@@H](O[C@@H]2O[C@H](C)[C@@H](O[C@H]3C[C@@](C)(O)[C@@H](O)[C@H](C)O3)[C@H](N(C)C)[C@H]2O)[C@@H](CC=O)C[C@@H](C)C(=O)/C=C/C(C)=C/[C@@H]1CO[C@@H]1O[C@H](C)[C@@H](O)[C@@H](OC)[C@H]1OC
inactive: [1] | [6] | [5]

O=C1CCCCCCCCCCCCCC1
inactive: [1] | [6] | [4] | [5]

Cc1onc(-c2c(F)cccc2Cl)c1C(=O)N[C@@H]1C(=O)N2[C@@H]1SC(C)(C)[C@@H]2C(=O)O
inactive: [1] | [6] | [3] | [5]

CC1(C)S[C@@H]2[C@H](N3C(=O)C(c4ccccc4)NC3(C)C)C(=O)N2[C@H]1C(=O)O (stereo partly drawn)
inactive: [1] | [6] | [3] | [4] | [5]

Cc1cn([C@H]2C[C@H](O)[C@@H](CO)O2)c(=O)[nH]c1=O
inactive: [1] | [6] | [3] | [5]

CC(C)(C)c1ccc2c(S(=O)(=O)O)c(C(C)(C)C)ccc2c1
inactive: [1] | [6] | [3] | [4] | [5]

CCOC(=O)COc1ccc2c(=O)cc(-c3ccccc3)oc2c1
active: [6] 29.8 µM | [3] 29.8 µM
inactive: [1] | [5]

CC(=NCc1ccccc1)c1ccccc1O
inactive: [1] | [6] | [3] | [4] | [5]

C=C(Nc1ccc(OCC)cc1)Nc1ccc(OCC)cc1
inactive: [1] | [5]
active: [6] 29.8 µM and 23.7 µM | [3] 23.7 µM

CC[C@@H](C)[C@H](N)C(=O)O
inactive: [1] | [6] | [3] | [5]

O=C(Nc1ccccc1)c1cc(Cl)ccc1O
active: [6] 13.7 µM | [2] 9.69 µM | [3] 9.69 µM

Nc1nc(/C(=C/CC(=O)O)C(=O)N[C@@H]2C(=O)N3C(C(=O)O)=CCS[C@H]23)cs1
inactive: [6] | [2] | [3] | [4] | [5]

CC1CCCCN1CCCOC(=O)c1ccccc1 (stereo not drawn)
inactive: [1] | [4] | [5]

NC(=S)NS(=O)(=O)c1ccc(N)cc1
inactive: [6] | [2] | [3] | [4] | [5]

CC12CCC(C[N+](C)(CCC[N+](C)(C)C)C1)C2(C)C (stereo not drawn)
inactive: [6] | [2] | [3] | [4] | [5]

CCN(CC)CCOC[C@H]1O[C@@H](O)[C@H](OCCN(CC)CC)[C@@H](O)[C@@H]1O
inactive: [6] | [2] | [3] | [4] | [5]

NCc1cccc(C2CCN(C(=O)c3ccc(C#Cc4ccccc4F)o3)CC2)c1
active: [6] 17.2 µM | [2] 30.6 µM | [3] 17.2 µM | [4] 21.9 µM
inactive: [10]

CC(C)=CCC/C(C)=C/CC/C(C)=C/CC/C=C(\C)CC/C=C(\C)CCC=C(C)C
inactive: [6] | [2] | [3] | [4] | [5]

CN[C@H]1CC[C@@H](c2ccc(Cl)c(Cl)c2)c2ccc(S(N)(=O)=O)cc21
inactive: [8] | [10]
active: [6] 13.7 µM | [2] 13.7 µM | [3] 13.7 µM | [4] 54.9 µM | [7] 43.6 µM | [9] 68.6 µM
